Assay outcomes deposited in PubChem by ICCB-Longwood Screening Facility, Harvard Medical School.
Shown is part of a subset that was picked to be rich in hits.
Vaccinia pol inh: blocks vaccinia virus processive DNA synthesis. in vitro processive DNA synthesis, absorbance read-out; hits give low values. normalized absorbance, % (concentration not given with the values). actives 0.94% (n = 46,000). AID 493162; in the data active means normalized absorbance mostly below about 85%, no sharp cut-off; inactive means mostly above about 86%
Large screens that a line does not name were inactive.

CC(C)(CN1CCCCCC1)NS(=O)(=O)c1ccccc1	none
CCn1c(C)c(CCC(=O)Nc2ccc(C(=O)OC)cc2)c(=O)n2nc(-c3ccccc3OC)cc12	none
Cc1ccc(NC(=O)C(NC(=O)c2ccccc2)C(C)C)cc1 (stereo not drawn)	none
Cc1ccc2[nH]c(C)c(CCN(Cc3ccco3)C(=S)Nc3cccc(C)c3C)c2c1	none
Cc1ccc2c(c1)c1cccc3c1n2CCN3CCC(N)=O	Vaccinia pol inh 63.3
N#Cc1ccc(CSC2=NCCN2)cc1	Vaccinia pol inh 70.6
O=C1OC(c2cccs2)=N/C1=C\c1cccc(F)c1	none
Cc1ccc(CSc2nc3ccccc3c(=O)n2Cc2ccccc2)cc1	none
CCSC1=NC(C)(C)C=C(C)N1	none
CCOC(=O)CCN1C(=O)/C(=C\c2cccs2)SC1=S	none
CC(=C/C(=O)O)/C=C/c1ccccc1	none
Cc1ccccc1-c1oncc1-c1nnnn1-c1ccccc1	none
Cc1[nH]c2ccccc2c1N=CN(C)C	none
CC(O)(CN1CCOCC1)c1ccc(Br)cc1 (stereo not drawn)	none
O=C(Nc1ccccc1)Nc1ccc(Br)cc1	none
Cc1ccc(/C=C2\CC/C(=C\c3ccc(C)o3)C2=O)o1	none
O=C(CSc1c[nH]c2ccccc12)N1CCc2ccccc21	none
COc1ccccc1NC(=S)N(C1CCCCC1)C(C)c1ccco1 (stereo not drawn)	none
BrCc1ccc(-c2noc(-c3ccncc3)n2)cc1	Vaccinia pol inh 21.0
CC(C)/C=C1\CCCC\C1=N/n1cnnc1	none
CN(C)C=Nc1ncc2c([nH]c3ccccc32)c1C#N	Vaccinia pol inh 88.7
COc1ccc(-c2noc(-c3ccc(Cl)c(Cl)c3)n2)cc1	none
O=C(c1ccc2c(c1)N(Cc1ccc(F)cc1)CCS2)N1CCCCC1	none
NC(=O)c1ccc(-c2nnc(-c3ccccc3)o2)cc1	none
CCOC(=O)C1CCN(C(=O)c2ccccc2NC(=O)c2cccc(F)c2)CC1	none
CCc1ccc(N2Cc3ccncc3C2=O)cc1	none
c1ccc(-c2cn3c(nc4ccccc43)s2)cc1	Vaccinia pol inh 80.5
Nc1cccc(C2=NCCN2)c1	none
CC(=O)Oc1ccccc1C(=O)NC(C)c1ccccc1 (stereo not drawn)	none
Cc1ccccc1N=Cc1ccco1	none
NC(=O)CC1Nc2ccccc2NC1=O (stereo not drawn)	none
Cc1ccc(C)n1-c1cccc(C(F)(F)F)c1	none
COc1ccccc1OCCn1cc(/C=C2/SC(=S)NC2=O)c2ccccc21	none
COc1ccc(-c2n[nH]c(C(F)(F)F)c2-c2cc3ccccc3o2)c(O)c1	Vaccinia pol inh 63
COc1cc(OC)cc(C(=O)N/C(N)=N\c2nc3ccccc3s2)c1	none
COc1ccc2c3c(ccc2c1)C(=O)CCC3	none
Cc1ccc(O)cc1	none
CC(CN1CCNCC1)(NS(=O)(=O)c1ccccc1)c1ccccc1 (stereo not drawn)	none
NNC(=O)c1ccc(OCC(O)CO)cc1O (stereo not drawn)	none
CCOc1ccc(N2C(=O)C3C4C=CC(C4)C3C2=O)cc1 (stereo not drawn)	none
COC(=O)c1ccc(C(=O)Nc2nc(-c3ccncc3)cs2)cc1	none
Cc1ccc2cccc(OC(=O)N3CCOCC3)c2n1	none
C=Cc1c(C)c2cc3[nH]c(cc4nc(cc5nc(cc1[nH]2)C(C)=C5CCC(=O)O)C(CCC(=O)O)=C4C)c(C)c3C=C	Vaccinia pol inh 21.7
NNc1ccc(Cl)c(Cl)c1	none
CCSC1=NCCN1S(C)(=O)=O	none
O=c1c2ccccc2nc(SCc2c(F)cccc2F)n1Cc1ccccc1	Vaccinia pol inh 76.3
Cc1ccc(CNC(=O)C2CCN(S(=O)(=O)c3c(C)nn(C)c3C)CC2)cc1	none
Brc1ccc(-n2nnnc2/C=C/N2CCCCC2)cc1	none
Cc1ccccc1Nc1nccc(N(C)C)c1C#N	Vaccinia pol inh 81.9
c1ccc2sc(CCc3nc4ccccc4s3)nc2c1	none
Cc1c(C(=O)NCc2ccco2)cc(-c2ccccc2)n1CCSCc1c(F)cccc1Cl	none
Cc1cccc(CCNC(=O)[C@H](Cc2ccccc2)N2Cc3ccccc3C2=O)c1	none
O=C(Cc1nc2ccccc2[nH]1)Oc1ccccc1	none
O=C(OCC(=O)N1CCCCC1)c1sc2ccccc2c1Cl	none
O=C(OCCO)c1cccc2c1-c1ccccc1C2=O	Vaccinia pol inh 73.9
CN1CN=C(SCc2cccc(C#N)c2)NC1	Vaccinia pol inh 76.1
O=C(O)/C=C\C(=O)N1CCN(c2nc(-c3ccccc3)ns2)CC1	none
CC1CCCN(CCCNC(=O)C2CCCN(c3ncnc4c3nc3n4CCCCC3)C2)C1 (stereo not drawn)	none
NCCCc1nc2ccc(Cc3ccc4nc(CCCN)[nH]c4c3)cc2[nH]1	none
Cc1ccc(SCC(=O)N2CCc3ccccc32)cc1	none
CCc1nn2c(C)cc(=O)[nH]c2c1C	none
CCN(CC)S(=O)(=O)c1ccc(C(=O)Nc2nccs2)cc1	Vaccinia pol inh 86
CN(Cc1ccccc1)C(=O)CSc1ccc(Br)cc1	none
CCc1ccccc1NC(=O)c1cc(Cl)sc1Cl	none
CS(=O)(=O)N1CCN=C1SCc1cccc2ccccc12	Vaccinia pol inh 50.6
CCCCc1ccc(NC(=O)COC(=O)c2ccc(Cl)nc2)cc1	none
NCCCc1nc2cc3sc(CCCN)nc3cc2s1	Vaccinia pol inh 60
CCc1ccc(NCc2cn(-c3ccccc3)nc2-c2cccs2)cc1	none
Cc1sc(/N=C/c2c[nH]c3ccccc23)c(C#N)c1C	none
CCc1cc2c(-c3ccccc3)cc(=O)oc2cc1O	none
